# ELG1 repair inh: ELG1-dependent DNA repair inhibition; HEK293T ELG1-luciferase reporter, luminescence, 16 h; DNA damage induced by 5-fluorouridine; Potency, µM (titrated, usually from 46.1 µM), for the others: top-dose activity change, negative = inhibition, hits mostly inhibitors; 330,000 compounds, 2.3% hits; note: % is set by controls: 0 for no effect and ±100 for the full control effect; nearly all actives have a fitted effect of over 55% in size
#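 Quantitative HTS, concentration-response format. 2,000 cells/well co-treated with 5-fluorouridine and compound, 16 hr in 5% CO2 at 37 °C; ONE-Glo luminescence read after 30 min.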
# Rab9 promoter act: activates the Rab9 promoter | AID 485297 | Huh7 Rab9 promoter-luciferase reporter, luminescence, 24 h | 320,000 compounds, 2.8% hits | Potency, µM (series often up to 9.22 µM), inactives show at the top dose activation, negative = inhibition, actives largely listed as activators; note: % of control where 0% means no effect; nearly all actives have a fitted effect of over 60% in size
#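 Luminescence from Amplite-detected luciferase (10 minutes, ambient) reports Rab9 promoter activation. Before that, stable Rab9-luciferase Huh7 cells (1500/well, reduced-serum OP-MEM I plus 10% FBS) were exposed to compound for 24 hours at 37C.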
# NPC1 promoter act: activates the NPC1 promoter. Huh7 NPC1 promoter luciferase reporter, 24 h. Potency, µM (top dose mostly 9.22 µM), inactives show top-dose activation, usual class: activators. 320,000 compounds, 2.4% hits; note: % of control where 0% means no effect; nearly all actives have a fitted effect of over 60% in size
#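 In 1536-well qHTS, Huh7 cells harboring an NPC1 promoter–luciferase construct received compound for 24 h; activation was quantified by luminescence following luciferase reagent addition.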
# SMN2 splice enh: enhancers of SMN2 splice variant expression; HEK293 SMN2-luciferase splicing reporter, luminescence, 30-36 h; 210,000 compounds, 2.8% hits; AID 1458; Potency, µM (highest dose often 46.1 µM), for inactives: at the top dose activity change, positive = activation, actives largely listed as activators; note: % of control where 0% means no effect; nearly all actives have a fitted effect of over 55% in size
#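 HEK293 cells carry an SMN2 minigene-luciferase reporter in which exon 7 inclusion puts luciferase in frame. Cells were seeded at 2000 cells/well, attached for 10-12 hours, then exposed to compounds for 30-36 hours at 37C before ONE-Glo luminescence.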
# FLuc modulator: firefly luciferase modulation, counter-screen for miR-21 project | P08659 | purified FLuc, Km substrates, luminescence inhibition | Potency, µM (series often up to 57.5 µM), for inactives: top-dose activity change, negative = inhibition, usual class: inhibitors | 360,000 compounds, 6.9% hits | AID 588342;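 note: plate controls were vehicle for no effect and reference inhibitor for full effect; nearly all actives have a fitted effect of over 55% in size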
# Target sequence (P08659 whole entry, looked up): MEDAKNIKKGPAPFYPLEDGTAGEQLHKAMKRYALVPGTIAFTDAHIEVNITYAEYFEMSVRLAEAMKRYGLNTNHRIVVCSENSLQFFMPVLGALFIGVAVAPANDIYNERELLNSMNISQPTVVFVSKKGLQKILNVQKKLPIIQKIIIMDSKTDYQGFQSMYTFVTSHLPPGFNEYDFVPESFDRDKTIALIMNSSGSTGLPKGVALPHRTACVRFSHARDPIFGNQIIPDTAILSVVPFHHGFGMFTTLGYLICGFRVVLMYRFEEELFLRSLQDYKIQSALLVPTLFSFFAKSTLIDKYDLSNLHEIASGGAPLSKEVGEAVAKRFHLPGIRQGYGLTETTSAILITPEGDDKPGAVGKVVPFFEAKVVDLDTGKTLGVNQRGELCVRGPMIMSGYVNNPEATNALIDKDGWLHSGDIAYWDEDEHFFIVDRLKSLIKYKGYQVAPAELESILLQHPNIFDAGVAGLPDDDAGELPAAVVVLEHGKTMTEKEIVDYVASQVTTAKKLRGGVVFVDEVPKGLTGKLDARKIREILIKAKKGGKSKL
#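 Biochemical qHTS of compounds, final roughly 60 µM downward over six points, against 10 nM purified firefly luciferase using Km concentrations of substrates (10 uM D-luciferin, 10 uM ATP) in Tris acetate pH 7.5 buffer; luminescence output.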
# ELG1 genotoxic: inducers of genotoxicity in HEK293T ELG1-luciferase cells | AID 504466 | HEK293T ELG1-luciferase reporter, luminescence, 16 h | 330,000 compounds, 1.3% hits | Potency, µM (titrated, usually from 46 µM), inactives show at the top dose activity change, positive = activation, hits mostly activators; note: % of control where 0% means no effect; nearly all actives have a fitted effect of over 60% in size
#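 16 hr compound incubation (37 °C, 5% CO2) of HEK293T cells carrying luciferase-tagged ELG1; luciferase then measured by ONE-Glo luminescence after 30 min at RT.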
# The depositor's hits bear a star; ? = inconclusive; · = no result given; [ ] = remark or other dose. Most compounds without a hit are left out; they make up all but 9.3% or so of the library. Calls come from the whole dose curve; as a rule, active = well fitted curve in the direction sought with a large enough effect; inconclusive = small, poorly fitted or top-dose-only effect, or another doubt; inactive = no such curve, though single readings can be large; an effect the other way counts as inactive or inconclusive. Potency is the fitted concentration of half-maximal effect.
SMILES,ELG1 repair inh,Rab9 promoter act,NPC1 promoter act,SMN2 splice enh,FLuc modulator,ELG1 genotoxic
O=C(NC(=S)Nc1ccccc1Br)C1CCCC1,?,15.1%,?,·,19µM*,?
COc1ccc(S(=O)(=O)N2CCC(C(=O)Nc3ccccc3C)CC2)c2cccnc12,18.4µM*,14.8%,9.5%,-5.8%,-1.8%,-12.5%
COc1cccc(OCc2cc(C(=O)NC3CCOCC3)no2)c1,?,?,?,·,23.9µM*,?
C[C@H](NC(=O)N1CCc2nc(COc3ccccc3)c3c(c2C1)CO[C@@H](C)C3)c1ccccc1,·,·,·,-5.4%[9.22 µM],·,·
O=C(N=Nc1c(O)[nH]c2ccc(Br)cc12)c1cc(-c2cccs2)nc2ccccc12,14.6%,-3.1%,-5.5%,-67.7%,-7.3%,6.4%
CCOC(=O)c1ccc(N2Cc3ccccc3C2)cc1O,?,?,26.9%,·,8.49µM*,?
O=C1NC[C@H](c2ccccc2)OC(=O)[C@@H](Cc2ccc(F)cc2)CC/C=C/C[C@H]1CC(=O)N(CCO)Cc1ccccc1,5.17µM*,·,·,·,·,-12.7%
Cc1ccc(C)c(NC(=O)CCC(=O)N/N=C/c2ccc3c(c2)OCO3)c1,-12.1%,-2.4%,-0.1%,·,10.7µM*,1.6%
CN(C)c1ccc(N/C=C/C(=O)c2ccc(F)cc2)cc1,?,2.51µM*,3.16µM*,10µM*,0.477µM*,2.06µM*
COc1cccc(-c2nc3ccc(C(=O)NC(C)Cc4cccnc4)cc3o2)c1 (centres undefined),?,2.82µM*,2.24µM*,·,9.53µM*,?
O=C(O)c1ccc(CNCc2ccccc2F)cc1,-5.9%,-5.1%,-7.0%,·,-1.1%,-0.3%
COc1ccc(NC(=O)CCn2cnnn2)cc1,·,·,·,·,1.9%,·
CC(=O)c1cccc(NC(=O)c2ccc3c(c2)N(Cc2ccc(C)cc2)CCS3)c1,·,·,·,13.4%,3.0%,·
O=C(/C=C/c1ccccc1)c1c[nH]c2ccccc12,?,0.355µM*,0.631µM*,·,0.19µM*,?
CC(C)CN(CC(C)C)C(=S)NC1CCCCC1,1.0%,-7.8%,-0.1%,-13.9%,-0.2%,-0.6%
O=C(N/N=C/c1c[nH]c2ccccc12)c1cc(Cl)ccc1O,?,14.3%,21.0%,·,16.9µM*,7.3%
CC(=O)N1CCCc2ccc(NS(=O)(=O)c3ccccc3)cc21,?,2.6%,2.7%,·,0.4%,?
O=C(CSc1ccc(-c2nc3ccccc3[nH]2)cn1)Nc1ccc2c(c1)OCCO2,?,?,27.5%,16.8%,?,10.1%
COc1ccc(NC(=O)Nc2ccc3c(c2)N(C)C(=O)CS3)cc1Cl,?,0.5%,-0.8%,-21.6%,16.9µM*,-2.1%
CC(C)Oc1ccc(C(=O)Nc2cccc3cccnc23)cc1,?,20.2%,11.1%,·,10.7µM*,9.9%
CC(=O)Nc1ccc(S(=O)(=O)NCCC(=O)OCc2csc(CC(=O)Nc3ccccc3C)n2)cc1,-26.6%,2.7%,-0.8%,·,-0.7%,0.1%
C/C(=N\NC(=O)c1ccn(C)n1)c1cccc(NC(=O)c2ccncc2)c1,?,-5.2%,0.5%,-4.9%,15.1µM*,-0.6%
Cc1cc(C)n2nc(C(=O)Nc3ccn(Cc4ccccc4C)n3)cc2n1,?,-7.0%,0.0%,·,?,-4.8%
Cc1ccc(C(C(=O)NCc2ccc(F)cc2)N(Cc2ccco2)C(=O)c2snc(C(N)=O)c2N)o1 (centres undefined),20.6µM*,-0.6%,0.4%,·,-0.3%,-7.1%

# Screens: PubChem, National Center for Advancing Translational Sciences (NCATS)
